KDM4E inh – inhibitors of human JMJD2E histone demethylase; JMJD2E catalytic domain, FDH-coupled NADH fluorescence (FDH is formaldehyde dehydrogenase); Potency, µM (titrated, usually from 57.1 µM), hits mostly inhibitors; B2RXH2; actives 1.6% (n = 230,000); active means well fitted inhibition curve with a large enough effect, not every such curve was filed as active; inconclusive means small, poorly fitted or top-dose-only effect, or another doubt; inactive means no such curve, though single readings can be large or run the other way; further: nearly all actives have a fitted effect of over 50% in size
Coupling enz – counter-screen for Giardia aldolase inhibitors: coupling enzyme system; actives 0.67% (n = 290,000); AID 2472; activity change, negative = inhibition, % at 58.2 µM, hits read low; coupling enzyme system counterscreen, AmpLite Red fluorescence; in the data active means activity change below about -30%
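Coupling enzymes only (glyceraldehyde-3-phosphate) + compound, at 57.5 uM final, 10 min RT; add substrate/coupling/AmpLite Red mix, 20 min RT; fluorescence ex 525/em 598 nm. Actives flag coupling-system interference.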
HTT aggregate – mutant huntingtin aggregation inhibition; AID 1688; Potency, µM (titrated, usually from 46.1 µM), usual class: inhibitors; actives 1.1% (n = 220,000); PC12 HttQ103-GFP aggregates, Acumen cytometry, 40 h; further: nearly all actives have a fitted effect of over 60% in size
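Aggregate formation scored by laser-scanning cytometer (488 excitation, 500–530 emission) in lysed PC12 cells expressing Q103-GFP after 100 nM tebufenozide induction; library tested in dose series, with ATPLite reagent added in the multiplex.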
HTT ATP protect – protects HTT-Q103 PC12 cells, measured by ATP. Potency, µM (top dose mostly 56.4 µM), most hits filed as activators. actives 0.14% (n = 230,000). PC12 HTT-Q103 induced, cytoprotection, ATP luminescence, 40 h; further: nearly all actives have a fitted effect of over 45% in size
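PC12 cells with ecdysone-inducible HTT exon 1 Q103-GFP, induced with 100 nM tebufenozide and co-treated with library compounds in a dose series (1536-well, 1500 cells/well). Cytoprotection read as ATP content by ATPlite luminescence.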
GoLoco inh red – RGS12 GoLoco-Gai1 interaction inhibition; P63096; Gai1:RGS12 GoLoco peptide FP, rhodamine, 10 min; Potency, µM (series often up to 61.6 µM), usual class: inhibitors; actives 0.44% (n = 230,000); AID 880; active means well fitted inhibition curve with a large enough effect, not every such curve was filed as active; inactive means no such curve, though single readings can be large or run the other way; further: nearly all actives have a fitted effect of over 30% in size
VDR inh – inhibitors of human vitamin D receptor; AID 504847; VDR-SRC2-3 peptide fluorescence polarization, 2 h; Potency, µM, actives largely listed as inhibitors; actives 0.93% (n = 400,000); P11473
Target sequence (P11473 whole entry, looked up): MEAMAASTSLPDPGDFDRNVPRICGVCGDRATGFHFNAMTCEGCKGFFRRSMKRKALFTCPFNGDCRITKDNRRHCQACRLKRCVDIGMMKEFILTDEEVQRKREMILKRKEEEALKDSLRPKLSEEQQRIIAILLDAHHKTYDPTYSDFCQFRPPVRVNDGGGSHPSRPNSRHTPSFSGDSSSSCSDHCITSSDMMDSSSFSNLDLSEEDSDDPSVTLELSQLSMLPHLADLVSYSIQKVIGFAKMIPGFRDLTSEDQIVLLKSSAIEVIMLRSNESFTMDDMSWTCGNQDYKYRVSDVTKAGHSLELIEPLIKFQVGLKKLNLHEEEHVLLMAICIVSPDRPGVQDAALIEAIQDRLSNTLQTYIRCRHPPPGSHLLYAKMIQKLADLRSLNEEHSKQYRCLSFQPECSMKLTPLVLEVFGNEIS
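VDR–SRC2-3 interaction, FP format. Cmpds 23 nl via pintool, brief spin, 2 h ambient incubation.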
Each line names hits and unclear results; the compound was inactive in the other large screens; ! = not confirmed by another sample. Sampled rows, rich in hits. Any-hit rate of the full collection: about 2.3%. Unless noted, the call rests on the fitted dose curve; in most records, active means well fitted curve in the direction sought with a large enough effect; inconclusive means small, poorly fitted or top-dose-only effect, or another doubt; inactive means no such curve, though single readings can be large; an effect the other way counts as inactive or inconclusive.

O=S(=O)(Nc1ccc2c(c1)OCCO2)c1ccc(F)c(F)c1	none (no result: KDM4E inh, HTT aggregate, HTT ATP protect, GoLoco inh red)
O=C(NC(NNc1ccc([N+](=O)[O-])cc1)(C(F)(F)F)C(F)(F)F)c1ccc(Cl)cc1	HTT aggregate inconclusive, VDR inh 79µM
O=C(Nc1ccccc1C(=O)O)c1ccc2ccccc2n1	Coupling enz -40
Cc1cc(C(=O)N/N=C/c2cc(Cl)cc([N+](=O)[O-])c2O)c2ccccc2n1	KDM4E inh 5.62µM, HTT aggregate 15.8µM
O=C(OCn1ncc(Br)c(Br)c1=O)c1ccc(F)cc1	HTT aggregate 4µM, VDR inh 25µM
COc1ccccc1NS(=O)(=O)c1cc(NC(=O)Nc2ccccc2)ccc1N1CCCCC1	KDM4E inh inconclusive, HTT aggregate inconclusive
CCC(C)Sc1ccc([C@H]2N[C@@](Cc3ccccc3)(C(=O)OC)[C@H]3C(=O)N(CC)C(=O)[C@@H]23)cc1OC (some centres undefined)	none (no result: KDM4E inh, Coupling enz, HTT aggregate, HTT ATP protect, GoLoco inh red)
Cc1cc(C)c(O)c(N)c1	KDM4E inh 16µM (no result: VDR inh)
Cc1sc(NC(=O)c2ccco2)nc1-c1ccc2c(c1)CC(C)N2C(=O)C1CC1 (centres undefined)	KDM4E inh inconclusive, HTT aggregate 15.8µM
COc1ccc(C2=CC(=O)C=CC2=O)cc1	KDM4E inh 14µM, Coupling enz -36, GoLoco inh red 3.5µM (no result: VDR inh)
COc1ccc(CNC(=O)C2CCN(c3nnc(-n4c(C)ccc4C)s3)CC2)c(OC)c1	none (no result: KDM4E inh, Coupling enz, HTT aggregate, HTT ATP protect, GoLoco inh red)
COc1ccc(C2NC(=O)C(C#N)=C(S)N2c2ccccc2)cc1OC (centres undefined)	VDR inh 45µM
S=c1[nH]c2ccc(Cl)cc2s1	KDM4E inh 7.94µM
COc1ccc(C(=O)NCCSc2ccccc2)cc1OC	HTT aggregate inconclusive, HTT ATP protect inconclusive, VDR inh 35µM
O=C(O)C1=C(OCc2ccc(F)c(F)c2)C(=O)NCC1	VDR inh 79.4µM
Cc1cc(C)n(-c2nc(Nc3ccccc3C(F)(F)F)nc(-n3nc(C)cc3C)n2)n1	HTT aggregate 10µM
O=S(=O)(Cc1ccccc1)C(CCCc1ccccc1)S(=O)(=O)Cc1ccccc1	none (no result: KDM4E inh, Coupling enz, HTT aggregate, HTT ATP protect, GoLoco inh red)
CC(=O)[C@@H]1[C@@H]2C(=O)N(C3CCCCC3)C(=O)[C@@H]2C2c3ccccc3C=CN21 (some centres undefined)	KDM4E inh inconclusive (no result: Coupling enz, VDR inh)
Cc1cccc(C(=O)Nc2sc(C)c(-c3ccccc3)c2C#N)c1	KDM4E inh inconclusive, HTT aggregate 22µM
COc1ccc2cc3c(N)nn(C(=O)c4ccc(F)cc4Cl)c3nc2c1	none (no result: KDM4E inh, Coupling enz, HTT aggregate, HTT ATP protect, GoLoco inh red)
CN(CC(=O)NCc1ccccc1)S(=O)(=O)c1cnc[nH]1	HTT aggregate 0.631µM (no result: HTT ATP protect)
NC(=O)c1sc2nc(-c3ccccc3)c3c(c2c1N)CCCC3	KDM4E inh inconclusive, HTT aggregate 6.3µM
O=c1[nH]cnc2nc(-c3ccccc3)c(-c3ccccc3)nc12	KDM4E inh 3.2µM, HTT aggregate 14µM
CCn1c(C)nc2cc(C(=O)N/N=C/c3ccc(O)c(O)c3O)ccc21	Coupling enz -53.0
Clc1cccc(-n2ncc3c(NCCC4=CCCCC4)ncnc32)c1	none (no result: KDM4E inh, Coupling enz, HTT aggregate, HTT ATP protect, GoLoco inh red)
O=C(O)c1ccc(N=Nc2c(O)ccc3ncccc23)cc1	none (no result: KDM4E inh, HTT aggregate, HTT ATP protect, GoLoco inh red)
O=C(Cc1ccc(S(=O)(=O)N2CCOCC2)s1)Nc1nc2c(s1)CCCC2	Coupling enz -59
Cc1cc(OCc2cccc(Cl)c2)c(C)cc1CN1CCOCC1	HTT aggregate inconclusive, HTT ATP protect 1.1µM
O=c1c2cn[nH]c2nc(SCc2ccccc2F)n1-c1ccc(Br)cc1	HTT aggregate 12.6µM (no result: HTT ATP protect)
O=C(CSc1nnc2c3ccccc3c3ccccc3c2n1)Nc1ccccc1F	Coupling enz -40
Cc1ccn2c(NCc3ccco3)c(-c3ccccc3)nc2c1	none (no result: KDM4E inh, Coupling enz, HTT aggregate, HTT ATP protect, GoLoco inh red)
N#Cc1c(N(CCO)CCO)nc(N)c2c(N)nc3c(c12)CC(=O)N3CC1CCCO1 (centres undefined)	KDM4E inh inconclusive, Coupling enz -38
O=C(O)c1[nH]c2ccccc2c1C(c1cc(Cl)cc([N+](=O)[O-])c1O)c1c(C(=O)O)[nH]c2ccccc12	VDR inh 79µM (no result: KDM4E inh, HTT aggregate, HTT ATP protect, GoLoco inh red)
O=C(NCc1ccco1)c1ccccc1NS(=O)(=O)c1ccc(Cl)s1	HTT aggregate 17.8µM
COc1ccc(CCC(C)NCCc2ccc(Cl)cc2Cl)cc1 (centres undefined)	none (no result: KDM4E inh, HTT aggregate, HTT ATP protect, GoLoco inh red)
CO[C@]1(NC(=O)C2SC(=C(C(N)=O)C(=O)O)S2)C(=O)N2C(C(=O)O)=C(CSc3nnnn3C)CS[C@H]21 (some centres undefined)	HTT ATP protect inconclusive
CC1=C/C(=N\OS(=O)(=O)c2ccccc2)C(C)=CC1=O	Coupling enz -88
Cc1ccc(-c2c3c(nc4sc(C(N)=O)c(N)c24)CCCC3)o1	none (no result: HTT ATP protect)
CC(=O)c1sc2nc(-c3ccc(C)cc3)c3c(c2c1N)CCCC3	KDM4E inh inconclusive
CN(C)c1cccc(C(=O)N2CCCC(CCC(=O)NCc3ccccc3F)C2)c1 (centres undefined)	none (no result: KDM4E inh, HTT aggregate, HTT ATP protect, GoLoco inh red)
COc1ccc(OC)c(-n2nnnc2SCC(=O)N2CCN(C(=O)c3ccco3)CC2)c1	VDR inh 70.8µM
CCCCCCCCOc1ccc(C2OC34CCCCC3C(C#N)(C#N)C2(C#N)C(=N)O4)cc1 (centres undefined)	KDM4E inh inconclusive, GoLoco inh red 28.2µM
COC(=O)c1[nH]c2ccc(C)cc2c1NC(=O)CN1CCN(c2ccc(F)cc2)CC1	KDM4E inh inconclusive, HTT ATP protect 1.6µM
CC1(C)OC(C(O)(c2cc(C(F)(F)F)cc(C(F)(F)F)c2)c2cc(C(F)(F)F)cc(C(F)(F)F)c2)C(C(O)(c2cc(C(F)(F)F)cc(C(F)(F)F)c2)c2cc(C(F)(F)F)cc(C(F)(F)F)c2)O1 (centres undefined)	none (no result: KDM4E inh, HTT aggregate, GoLoco inh red, VDR inh)
